Results filed as inconclusive are left out. Activity calls are given as the source filed them. Calls come from the whole dose curve; as a rule, active = well fitted curve in the direction sought with a large enough effect; inconclusive = small, poorly fitted or top-dose-only effect, or another doubt; inactive = no such curve, though single readings can be large; an effect the other way counts as inactive or inconclusive.
Legend:
NIH3T3 = assay: qHTS assay to identify novel small-molecules to repurpose for Merkel cell carcinoma treatment (AID 1296009); details: MCC and control cell lines, CellTiter-Glo viability, 72 h; at 44.8 µM (top of the series) unless noted; note: nearly all actives have a fitted effect of over 60% in size
Summary of the method: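 Luminescence from CellTiter-Glo, read 10 min after addition at room temperature, reported viability following a 72 hr, 37 degree celsius treatment with NPC or MIPE compounds in titration; values normalized to plate controls.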

C33A = assay: Primary qHTS to identify gynecologic anti-cancer compounds using libraries of approved drugs and bioactive compounds (AID 1345084); details: Gynecologic cancer cell panel viability, ATPlite luminescence, 48 h; series mostly up to 57.5 µM; note: % is set by controls: 0 for no effect and ±100 for the full control effect; nearly all actives have a fitted effect of over 55% in size
Summary of the method: (§1)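 Five-concentration response, 48 h; readout is ATP-driven luciferase luminescence.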

CAOV3 = assay: as above; details: Gynecologic cancer cell panel viability, ATPlite luminescence, 48 h; series mostly up to 57.5 µM
Summary of the method: as §1

CASKI = assay: as above; details: Gynecologic cancer cell panel viability, ATPlite luminescence, 48 h; series mostly up to 57.5 µM
Summary of the method: as §1

Es-2 = assay: as above; details: Gynecologic cancer cell panel viability, ATPlite luminescence, 48 h; series mostly up to 57.5 µM
Summary of the method: as §1

HeLa = assay: as above; details: Gynecologic cancer cell panel viability, ATPlite luminescence, 48 h; series mostly up to 57.5 µM
Summary of the method: as §1

Hek293T = assay: as above; details: Gynecologic cancer cell panel viability, ATPlite luminescence, 48 h, control line for the selectivity index; series mostly up to 57.5 µM
Summary of the method: as §1

JEG-3 = assay: as above; details: Gynecologic cancer cell panel viability, ATPlite luminescence, 48 h; series mostly up to 57.5 µM
Summary of the method: as §1

OV90 = assay: as above; details: Gynecologic cancer cell panel viability, ATPlite luminescence, 48 h; series mostly up to 57.5 µM
Summary of the method: as §1

PA-1 = assay: as above; details: Gynecologic cancer cell panel viability, ATPlite luminescence, 48 h; series mostly up to 57.5 µM
Summary of the method: as §1

SKOV3 = assay: as above; details: Gynecologic cancer cell panel viability, ATPlite luminescence, 48 h; series mostly up to 57.5 µM
Summary of the method: as §1

Tov-21-G = assay: as above; details: Gynecologic cancer cell panel viability, ATPlite luminescence, 48 h; series mostly up to 57.5 µM
Summary of the method: as §1

Tov112D = assay: as above; details: Gynecologic cancer cell panel viability, ATPlite luminescence, 48 h; series mostly up to 57.5 µM
Summary of the method: as §1

Cc1occc(=O)c1O[C@@H]1O[C@H](COC(=O)CC(C)(O)CC(=O)O)[C@@H](O)[C@H](O)[C@H]1O (stereo partly specified)
inactive: outcome (NIH3T3) inactive [at 17.4 µM] | Potency (C33A) | Potency (CAOV3) | outcome (CASKI) | Potency (Es-2) | Potency (HeLa) | Potency (Hek293T) | Potency (JEG-3) | Potency (OV90) | Potency (PA-1) | Potency (SKOV3) | Potency (Tov-21-G) | Potency (Tov112D)

COc1cccc(OC)c1-c1nc(C(=O)N[C@@H](CC(C)C)C(=O)O)cn1-c1ccnc2cc(Cl)ccc12
inactive: outcome (NIH3T3) | Potency (C33A) | Potency (CAOV3) | outcome (CASKI) | Potency (Es-2) | Potency (HeLa) | Potency (Hek293T) | Potency (JEG-3) | Potency (OV90) | Potency (PA-1) | Potency (SKOV3) | Potency (Tov-21-G) | Potency (Tov112D)

COc1cc2c(cc1O)CC(O)(CO)C(CO)C2c1ccc(OC2OC(CO)C(O)C(O)C2O)c(OC)c1 (stereo unspecified)
inactive: outcome (NIH3T3) inactive [at 17.4 µM] | Potency (C33A) | Potency (CAOV3) | outcome (CASKI) | Potency (Es-2) | Potency (HeLa) | Potency (Hek293T) | Potency (JEG-3) | Potency (OV90) | Potency (PA-1) | Potency (SKOV3) | Potency (Tov-21-G) | Potency (Tov112D)

C=C(C)[C@@H]1CC[C@]2(CO)CC[C@]3(C)[C@H](CC[C@@H]4[C@@]5(C)CC[C@H](O)C(C)(C)[C@@H]5CC[C@]43C)[C@@H]12
inactive: outcome (NIH3T3) inactive [at 17.4 µM] | Potency (C33A) | Potency (CAOV3) | outcome (CASKI) | Potency (Es-2) | Potency (HeLa) | Potency (Hek293T) | Potency (JEG-3) | Potency (OV90) | Potency (PA-1) | Potency (SKOV3) | Potency (Tov-21-G) | Potency (Tov112D)

NCCCCN(Cc1nc2ccccc2[nH]1)[C@H]1CCCc2cccnc21
inactive: outcome (NIH3T3) inactive [at 17.4 µM] | Potency (C33A) | Potency (CAOV3) | outcome (CASKI) | Potency (Es-2) | Potency (HeLa) | Potency (Hek293T) | Potency (JEG-3) | Potency (OV90) | Potency (PA-1) | Potency (SKOV3) | Potency (Tov-21-G) | Potency (Tov112D)

O=S(=O)(O)c1ccc(Nc2ncnc3c2ncn3[C@@H]2O[C@H](CO)[C@@H](O)[C@H]2O)cc1
inactive: outcome (NIH3T3) | Potency (C33A) | Potency (CAOV3) | outcome (CASKI) | Potency (Es-2) | Potency (HeLa) | Potency (Hek293T) | Potency (JEG-3) | Potency (OV90) | Potency (PA-1) | Potency (SKOV3) | Potency (Tov-21-G) | Potency (Tov112D)

CC1=CC23[C@H](C=C(C(=O)O)[C@@H]2COC(=O)[C@]3(O)CO)[C@@H]1C (stereo partly specified)
inactive: outcome (NIH3T3) | Potency (C33A) | Potency (CAOV3) | outcome (CASKI) | Potency (Es-2) | Potency (HeLa) | Potency (Hek293T) | Potency (JEG-3) | Potency (OV90) | Potency (PA-1) | Potency (SKOV3) | Potency (Tov-21-G) | Potency (Tov112D)

C[C@]12CCC[C@](C)(C(=O)O)C1CCC13CC(CO)C(CCC12)C3 (stereo partly specified)
inactive: outcome (NIH3T3) | Potency (C33A) | Potency (CAOV3) | outcome (CASKI) | Potency (Es-2) | Potency (HeLa) | Potency (Hek293T) | Potency (JEG-3) | Potency (OV90) | Potency (PA-1) | Potency (SKOV3) | Potency (Tov-21-G) | Potency (Tov112D)

CCC(=O)OCC(=O)[C@@]1(OC(=O)CC)[C@@H](C)C[C@H]2[C@@H]3CCC4=CC(=O)C=C[C@]4(C)[C@@]3(F)[C@@H](O)C[C@@]21C
inactive: outcome (NIH3T3) | Potency (C33A) | Potency (CAOV3) | outcome (CASKI) | Potency (Es-2) | Potency (HeLa) | Potency (Hek293T) | Potency (JEG-3) | Potency (OV90) | Potency (PA-1) | Potency (SKOV3) | Potency (Tov-21-G) | Potency (Tov112D)

CC1(C)CCC2(C(=O)O)CCC3(C)C(=CCC4C5(C)CCC(O)C(C)(CO)C5C(O)CC43C)C2C1 (stereo unspecified)
inactive: outcome (NIH3T3) inactive [at 17.4 µM] | Potency (C33A) | Potency (CAOV3) | outcome (CASKI) | Potency (Es-2) | Potency (HeLa) | Potency (Hek293T) | Potency (JEG-3) | Potency (OV90) | Potency (PA-1) | Potency (SKOV3) | Potency (Tov-21-G) | Potency (Tov112D)

CC(=O)OC1C(O)C(C)(O)C(/C=C/C(=O)O)C2(C)CCCC(C)(C)C12 (stereo unspecified)
inactive: outcome (NIH3T3) | Potency (C33A) | Potency (CAOV3) | outcome (CASKI) | Potency (Es-2) | Potency (HeLa) | Potency (Hek293T) | Potency (JEG-3) | Potency (OV90) | Potency (PA-1) | Potency (SKOV3) | Potency (Tov-21-G) | Potency (Tov112D)

COc1cc(C)c(C(=O)NC2C(C)OC(OC3CCC(C)C4C3C=C(C)C3/C(C)=C\CC/C(C)=C/C5(C)C=C(C(=O)O)C(C)CC56OC(=O)/C(=C(\O)C34C)C6=O)C(O)C2(C)O)c(O)c1 (stereo unspecified)
inactive: outcome (NIH3T3) inactive [at 9.27 µM] | activity change, negative = cytotoxicity (C33A) 8.62% [at 11.6 µM] | activity change, negative = cytotoxicity (CAOV3) 11.9% [at 11.6 µM] | activity change, negative = cytotoxicity (CASKI) 23.4% [at 11.6 µM] | activity change, negative = cytotoxicity (Es-2) -2.46% [at 11.6 µM] | activity change, negative = cytotoxicity (HeLa) 2.6% [at 11.6 µM] | activity change, negative = cytotoxicity (Hek293T) 9.94% [at 11.6 µM] | activity change, negative = cytotoxicity (JEG-3) 4.16% [at 11.6 µM] | activity change, negative = cytotoxicity (OV90) 6.29% [at 11.6 µM] | activity change, negative = cytotoxicity (PA-1) -2.04% [at 11.6 µM] | activity change, negative = cytotoxicity (SKOV3) -10.1% [at 11.6 µM] | activity change, negative = cytotoxicity (Tov-21-G) 4.24% [at 11.6 µM] | activity change, negative = cytotoxicity (Tov112D) 8.49% [at 11.6 µM]

— PubChem BioAssay (NCATS)
